From the supplement of paper PMC6555819

What follows are sequences tested on PXR homodimer (NR concentration 270 nM) (assay: PBM binding z-score (relative to random genomic background probes); higher = stronger binding; sequences stand for … in GC…GCGATTGACAGCGTAGAATGAAGG).
Method in brief: (§1)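 Antibodies against each partner of ligand-free nuclear receptor dimers (one per run) detected binding on custom Agilent 4×180K protein-binding microarrays after 1 h incubation. The double-stranded probes had 34-nt variable regions carrying direct-repeat seeds, single-nucleotide variants, half-site ablations and random human genomic background sequences. Binding z-scores, from regression-normalized fluorescence, use the random background probes as reference.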
In the case of AGTATGAGGTTATTAAGATCAGGGAATTGCGGTC, the PBM binding z-score is reported as 0.942.
TCTTGTAGATCAACAGGAGGTTTAGAAAGATCGA gave a PBM binding z-score of -0.425.
Work on TCGAGTAGGTTAGTCGGGTCATTCAGCCAACATA yielded a PBM binding z-score of 1.01.
Sequence CCTCGGAGGAAAACAGGAGGTCAGAGCTGCCAGA has a PBM binding z-score of 0.172.
CCTACTGGGCCATAGGTCATTGATTCCAATGCTC showed a PBM binding z-score of 0.286.
CCTAGTTGGACAGGAGGTCACACACCGGATATGA was tested, and the PBM binding z-score was 1.32.
In the case of CATAGTTGGTCAGGAGGTCACACACCGGATATGA, the PBM binding z-score is reported as 1.13.
For CCTTACGGGTCACGAGGTAATAGCACGACGAGCG, the PBM binding z-score was 0.0228.
For TGGAGTAGGTTACCAATGGGGCATTCAGCTTTCT, the PBM binding z-score was -0.17.
Sequence GCGACTGGGGCAAAGCAGTTTACCATAAGGTTGG has a PBM binding z-score of -0.386.
Sequence CCTTACGGGTCACTGACAGGTTATAACATTTGGA has a PBM binding z-score of 0.294.
For CTCGAAAGGGCGGTTGAGGTGAGTATACGGATAA, the PBM binding z-score was 0.128.
CTCGAAAGGTCGCTTGAGGTGAGTATACGGATAA was tested, and the PBM binding z-score was 0.207.
For CCTACTGGGCCAAAAAGGTCGTTGATGCCGATAA, the PBM binding z-score was 0.426.
CCGACAGGGGCAAGGTTACCATAACGCACAGCCA showed a PBM binding z-score of 0.0826.
CCTAGTTGGTCAGGAGGTCACCCACCGGATATGA gave a PBM binding z-score of 1.23.
Work on GCATATAGGTAATACAAGGTGTAAGTCCGATTGT yielded a PBM binding z-score of -0.0468.
AACTCTAGGTAACAAGTTCAGTGAAAGAGAGGAC gave a PBM binding z-score of 1.37.
In the case of CCTGCTAGGCCATGGTCAGCTAATCTACAGTATG, the PBM binding z-score is reported as -0.705.
Sequence AGTCAAAGTTAATCTAGGTAACGTAAGATATGCT has a PBM binding z-score of 0.136.
With CATACAGGGTCAGCTAGGTCAGAGTAGGGACGGC the PBM binding z-score was 1.7.
For CCTAGCAGGCCAATCTGGGTCAGTCAAGGCTTGA, the PBM binding z-score was -0.751.
ATATGTAGGTTAAGGGTCATTCATGTTGGTTCGC gave a PBM binding z-score of 1.38.
With TTACTAAGGTGAGCTGAGGTCGTTGATCCAACTC the PBM binding z-score was 0.515.
In the case of CAAACTAGGTCAAGGTCAAAGCCGGTTTGTGCCA, the PBM binding z-score is reported as 1.4.
CCTACTGGTCCAAAAAGGTCATTGATGCCGATAA gave a PBM binding z-score of 5.49.
Work on TCATATACGTAAAAGGTGAAAGTCGGTGTGGTAA yielded a PBM binding z-score of 0.642.
Work on ACTAGCAGGCCAAGTTTGGGTTACTCAAACAAAG yielded a PBM binding z-score of -0.543.
In the case of ATCTCTGGGTAAAGTTCAGTGAAAGATCGATAGA, the PBM binding z-score is reported as 1.91.
Sequence CCTGCTAGGTCAATTGTCAGCTAAAGCAGCTCGC has a PBM binding z-score of -0.49.
ACTATTAGTTGACTTAGGGCAACCTATACGACGC was tested, and the PBM binding z-score was 0.265.
For CGAACTAGGTCTTCCAGGACAGTGAATACATTGA, the PBM binding z-score was -0.138.
With CCTTGCGGGTCACTCCAGGTTATAGCATCGGAGT the PBM binding z-score was 0.258.
Work on CCGAGTAGGCTATGGGGCATTCAGGCAACGGTGA yielded a PBM binding z-score of -0.647.
With CAGCCTAGGTCAGGGCCAGAATAGGAGGAACGTT the PBM binding z-score was -0.618.
AGTAAAAGTTCATCTAGGTAACGTAAGATATGCT showed a PBM binding z-score of 3.57.
CATAAAGGGTCAGCTAGGCCAGAGTAGGGACGGC showed a PBM binding z-score of -0.269.
CGAACTAGGTCAAGGACACTGAATCTCCGCACGC was tested, and the PBM binding z-score was 0.0266.
Sequence GTACCAAGGTGAATAGGTCGTTTATGAGTAGGCG has a PBM binding z-score of 0.0793.
With AGTCAAAGTTCAGGACGAGGTAACGCAAAGCACG the PBM binding z-score was 1.03.

These sequences were tested on RARa:RXR (NR concentration 270 nM, RXRa partner concentration 90 nM) in the same assay as above.
Method in brief: as §1
With AGTATGAGGTTATTAAGATCAGGGAATTGCGGTC the PBM binding z-score was 1.55.
With TCTTGTAGATCAACAGGAGGTTTAGAAAGATCGA the PBM binding z-score was 0.104.
Sequence TCGAGTAGGTTAGTCGGGTCATTCAGCCAACATA has a PBM binding z-score of 2.77.
CCTCGGAGGAAAACAGGAGGTCAGAGCTGCCAGA gave a PBM binding z-score of 1.95.
CCTACTGGGCCATAGGTCATTGATTCCAATGCTC was tested, and the PBM binding z-score was 2.7.
In the case of CCTAGTTGGACAGGAGGTCACACACCGGATATGA, the PBM binding z-score is reported as 4.3.
Work on CATAGTTGGTCAGGAGGTCACACACCGGATATGA yielded a PBM binding z-score of 5.4.
Sequence CCTTACGGGTCACGAGGTAATAGCACGACGAGCG has a PBM binding z-score of 5.59.
For TGGAGTAGGTTACCAATGGGGCATTCAGCTTTCT, the PBM binding z-score was 0.243.
For GCGACTGGGGCAAAGCAGTTTACCATAAGGTTGG, the PBM binding z-score was -0.18.
CCTTACGGGTCACTGACAGGTTATAACATTTGGA showed a PBM binding z-score of 4.67.
CTCGAAAGGGCGGTTGAGGTGAGTATACGGATAA showed a PBM binding z-score of 0.395.
CTCGAAAGGTCGCTTGAGGTGAGTATACGGATAA was tested, and the PBM binding z-score was 3.93.
For CCTACTGGGCCAAAAAGGTCGTTGATGCCGATAA, the PBM binding z-score was 1.77.
Sequence CCGACAGGGGCAAGGTTACCATAACGCACAGCCA has a PBM binding z-score of 1.26.
In the case of CCTAGTTGGTCAGGAGGTCACCCACCGGATATGA, the PBM binding z-score is reported as 4.11.
With GCATATAGGTAATACAAGGTGTAAGTCCGATTGT the PBM binding z-score was 0.0684.
With AACTCTAGGTAACAAGTTCAGTGAAAGAGAGGAC the PBM binding z-score was 0.703.
For CCTGCTAGGCCATGGTCAGCTAATCTACAGTATG, the PBM binding z-score was -0.631.
AGTCAAAGTTAATCTAGGTAACGTAAGATATGCT gave a PBM binding z-score of 0.155.
CATACAGGGTCAGCTAGGTCAGAGTAGGGACGGC was tested, and the PBM binding z-score was 4.31.
Work on CCTAGCAGGCCAATCTGGGTCAGTCAAGGCTTGA yielded a PBM binding z-score of 0.0549.
Sequence ATATGTAGGTTAAGGGTCATTCATGTTGGTTCGC has a PBM binding z-score of 5.63.
In the case of TTACTAAGGTGAGCTGAGGTCGTTGATCCAACTC, the PBM binding z-score is reported as 2.16.
CAAACTAGGTCAAGGTCAAAGCCGGTTTGTGCCA gave a PBM binding z-score of 4.84.
CCTACTGGTCCAAAAAGGTCATTGATGCCGATAA gave a PBM binding z-score of 4.95.
For TCATATACGTAAAAGGTGAAAGTCGGTGTGGTAA, the PBM binding z-score was 1.89.
Sequence ACTAGCAGGCCAAGTTTGGGTTACTCAAACAAAG has a PBM binding z-score of 0.00564.
With ATCTCTGGGTAAAGTTCAGTGAAAGATCGATAGA the PBM binding z-score was 1.55.
CCTGCTAGGTCAATTGTCAGCTAAAGCAGCTCGC showed a PBM binding z-score of 1.34.
ACTATTAGTTGACTTAGGGCAACCTATACGACGC was tested, and the PBM binding z-score was 0.516.
For CGAACTAGGTCTTCCAGGACAGTGAATACATTGA, the PBM binding z-score was -0.242.
Sequence CCTTGCGGGTCACTCCAGGTTATAGCATCGGAGT has a PBM binding z-score of 3.14.
With CCGAGTAGGCTATGGGGCATTCAGGCAACGGTGA the PBM binding z-score was -0.583.
Work on CAGCCTAGGTCAGGGCCAGAATAGGAGGAACGTT yielded a PBM binding z-score of 0.927.
Sequence AGTAAAAGTTCATCTAGGTAACGTAAGATATGCT has a PBM binding z-score of 3.39.
CATAAAGGGTCAGCTAGGCCAGAGTAGGGACGGC showed a PBM binding z-score of 3.32.
For CGAACTAGGTCAAGGACACTGAATCTCCGCACGC, the PBM binding z-score was 1.97.
GTACCAAGGTGAATAGGTCGTTTATGAGTAGGCG showed a PBM binding z-score of 1.92.
With AGTCAAAGTTCAGGACGAGGTAACGCAAAGCACG the PBM binding z-score was 2.78.
